Assay results taken from PubChem BioAssay (NCI).
Compounds without any hit were thinned out: in the full panel of roughly 83,000, 20% have a hit.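 Note: values are percent growth. 100 is the growth of untreated cells, values between 100 and 0 indicate rising inhibition; between -100 and 0 indicates cell death.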 The source made the active and inactive calls. The calls were made as follows: active = growth percent below 10; inactive = the rest.

What follows are compounds tested on HL-60(TB) leukemia (assay: NCI-60 one-dose screen, 48 h (100 = growth as untreated, 0 = no growth, -100 = all killed)). Conditions: 10 µM unless noted.

Question: How did the growth turn out when O=C1c2cc3c(cc2-c2c1c1ccc(F)cc1c(=O)n2C[C@H](O)[C@H](O)[C@H](O)CO)OCO3 was run?
Answer: The growth was -14.8% (active).

Question: With COc1cc(NC(=O)c2cncnc2Nc2ccc3c(ccn3Cc3cccc(F)c3)c2)cc(OC)c1 as the compound, how does the growth read?
Answer: Its growth is 21% (inactive).

Question: Which growth does the source give for CCCCCCCCCCCCCCCCCC1=NCCN1C(=O)OCCO here?
Answer: The growth was 35.5% (inactive).

Question: With O=C1C=CC(=O)c2c1nc1n2CCCC1 as the compound, how does the growth read?
Answer: Its growth is 94.7% (inactive).

Question: Which growth does the source give for Cc1c(C(N)=O)sc2nc(SCC(=O)Nc3ccc(Cl)cc3)n(-c3ccccc3)c(=O)c12 here?
Answer: The growth was 171% (inactive).

Question: With Cc1cc2nc3c4ccccc4n(CCN(C)C)c3nc2cc1C as the compound, how does the growth read?
Answer: The growth was 8.35% (active).

Question: COc1ccc(/C=C\c2cc(OC)c(OC)c(OC)c2)cc1OC(=O)c1cccc(Cn2cc(CCOC(=O)c3cccc(Cn4nnc5c4C(=O)c4ccccc4C5=O)c3)nn2)c1 was tested. Which growth did it give?
Answer: Its growth is -21.9% (active).

Question: With Cc1nc2c(c(=O)[nH]1)OCN(Cc1ccccc1)C2 as the compound, how does the growth read?
Answer: The growth was 96.5% (inactive).

Question: Which growth does the source give for C=CCNC(=S)NNc1ccc([N+](=O)[O-])cn1 here?
Answer: Its growth is 87.2% (inactive).

Question: Which growth does the source give for O=C1/C(=C/c2cccs2)CCC/C1=C\c1cccs1 here?
Answer: The growth was 93.8% (inactive).

Question: How did the growth turn out when Cc1ccc(-c2nn(CC(=O)N3CCOCC3)c(N)c2C#N)cc1 was run?
Answer: The growth was 103% (inactive).

Question: With O=C(Nc1nn2c(-c3cc(C(F)(F)F)cc(C(F)(F)F)c3)nnc2s1)C1CCCC1 as the compound, how does the growth read?
Answer: Its growth is -53.3% (active).

Question: Which growth does the source give for CC1(C)C(=O)/C(=C\c2ccccn2)C[C@]2(C)[C@H]3CC[C@@H]4[C@@H](C(=O)/C=C/c5ccccn5)CC[C@@]4(C)[C@]3(C)CC[C@@H]12 here?
Answer: The growth was -14.4% (active).

Question: O=c1oc2ccc(I)cc2c(=O)n1-c1ccc(Cl)cc1F was tested. Which growth did it give?
Answer: The growth was -47.1% (active).

Question: How did the growth turn out when COc1ccc2c(c1)nc(N)c1c3cccnc3cn21 was run?
Answer: The growth was 14.9% (inactive).

Question: For CCCCCCc1nc2c(c(C)nn2-c2ccccc2)c2c1CCCCC2, which growth is on record?
Answer: Its growth is 108% (inactive).

Question: With Nc1nn(C(=O)Nc2ccc(Cc3ccccc3)cc2)c2ccc(Cl)cc12 as the compound, how does the growth read?
Answer: The growth was 24.9% (inactive).

Question: With CCOC(=O)c1sc2nc(-c3cc(OC)c(OC)c(OC)c3)nc(N3CCOCC3)c2c1C as the compound, how does the growth read?
Answer: Its growth is 24.7% (inactive).

Question: With COc1c(C2CC(=O)Nc3c2c(C)nn3-c2nc3ccccc3[nH]2)cc2c(c1OC)OCO2 (stereo not given) as the compound, how does the growth read?
Answer: The growth was 20.7% (inactive).

Question: With S=c1nn[nH]c2ccccc12 as the compound, how does the growth read?
Answer: The growth was 105% (inactive).

Question: C[C@@H](O)[C@H]1C(=O)N2C(C(=O)O)=C(SC3CN[C@H](C(=O)N(C)C)C3)[C@H](C)[C@H]12 (stereo not given in full) was tested. Which growth did it give?
Answer: Its growth is 87% (inactive).

Question: CCN1C(=O)/C(=C/C(=O)OC)S/C1=N\NC(=O)c1cc2ccc1/C=C\c1ccc(cc1)/C=C\2 was tested. Which growth did it give?
Answer: The growth was 88.4% (inactive).

Question: How did the growth turn out when COc1c2c(cc3c1C(=O)N[C@@H]1[C@@H](O)[C@@H](O)[C@H](O)C[C@@H]31)OCCO2 was run?
Answer: The growth was 95.4% (inactive).

Question: CCCCN1c2nc3ccccc3cc2Sc2cc3ccccc3nc21 was tested. Which growth did it give?
Answer: The growth was 101% (inactive).

Question: Which growth does the source give for Cc1[nH]nc2ccc3nc(-c4ccc5[nH]ncc5c4)c4c(c3c12)CCCC4 here?
Answer: Its growth is -15.5% (active).

Question: For Clc1ccc(-c2cc(-c3ccccc3)nc(N3CCN(CCCNc4ccnc5cc(Cl)ccc45)CC3)n2)cc1, which growth is on record?
Answer: The growth was -39% (active).

Question: For COc1cc2c(cc1OC)C(=O)C(Br)CC2 (stereo not given), which growth is on record?
Answer: The growth was 27.3% (inactive).

Question: Which growth does the source give for CCOC(=O)CSC(=S)SCC(=O)OCC here?
Answer: The growth was 103% (inactive).

Question: With CC(=O)c1nc2ccccc2n1CCN1CCN(C)CC1 as the compound, how does the growth read?
Answer: Its growth is 8.01% (active).

Question: With COc1cc(C(=O)/C=C/c2c(C)n([O-])c3ccc(Cl)cc3[n+]2=O)cc(OC)c1OC as the compound, how does the growth read?
Answer: Its growth is -59.5% (active).

Question: How did the growth turn out when O=c1c2ccccc2sc2c(NCCN3CCOCC3)nc3ccccc3c12 was run?
Answer: Its growth is 75.9% (inactive).

Question: O=S(=O)(Nc1cc(Sc2cccc3cccnc23)c(O)c2ccccc12)c1ccc(F)cc1 was tested. Which growth did it give?
Answer: Its growth is -21.9% (active).

Question: For NC(=O)N1N=C(c2ccc(Cl)cc2)CC1c1cn(-c2ccccc2)nc1-c1ccc(Cl)cc1 (stereo not given), which growth is on record?
Answer: The growth was 80.9% (inactive).

Question: With CCN(CC)CCC(CNc1c2ccc([N+](=O)[O-])cc2nc2cc(OC)c(OC)cc12)c1ccccc1 (stereo not given) as the compound, how does the growth read?
Answer: The growth was -15.9% (active).

Question: With CC[n+]1c(C)ccc2cc(C)ccc21 as the compound, how does the growth read?
Answer: Its growth is 87% (inactive).

Question: Which growth does the source give for COc1cccc(Oc2ccccc2NC(=O)CNC(=O)c2cccc3ccccc23)c1 here?
Answer: The growth was -25.2% [5 µM] (active).

Question: With CC/C=C\C[C@@H](O)C/C=C1/C(=O)C=C[C@H]1C/C=C\CCCC(=O)OC as the compound, how does the growth read?
Answer: Its growth is -15.6% (active).

Question: How did the growth turn out when COc1ccc(Nc2nn3c(SCC(=O)c4ccc(C)cc4)nnc3s2)cc1 was run?
Answer: Its growth is 86% (inactive).

Question: Which growth does the source give for CCN(CC)CCCC(C)Nc1c(C)cnc2cc(Cl)c(C)cc12 (stereo not given) here?
Answer: The growth was 65.9% (inactive).

Question: Which growth does the source give for CCCCCCn1c(-c2ccc(C(=O)O/N=C(\N)c3ccc4ccccc4c3)cc2)nc(-c2ccccc2)c1-c1ccccc1 here?
Answer: The growth was 2.97% (active).
